Measured values taken from PubChem BioAssay (Tox21).
Where “and” joins values, the source holds several entries; their conditions need not be identical. Equal entries are not always repeated. Results filed as inconclusive are left out. Values without a mark were called inactive. Calls of active or inactive are those of the source. The call rests on the fitted dose curve; in most records, active means well fitted cell-killing curve with a large enough effect in the repeat runs; inconclusive means weak or mixed curves; inactive means no such curve, though single readings can be large or run the other way.

Test: qHTS assay to identify small molecule agonists of the peroxisome proliferator-activated receptor delta (PPARd) signaling pathway - cell viability counter screen (AID 743211); further: nearly all actives have a fitted effect of over 55% in size
Settings: PPARd-bla HEK293H viability, CellTiter-Glo luminescence, 17 h; series mostly up to 62.6 µM; activity change, negative = cytotoxicity: at the top concentration
Description: U.S. Tox21 Program National Center for Advancing Translational Sciences [NCATS] NIH Chemical Genomics Center [NCGC] U.S. Environmental Protection Agency [EPA] National Institutes of Environmental Health Sciences [NIEHS] National Toxicology Program [NTP] U.S. Food and Drug Administration [FDA] Tox21 Assay Overview: The peroxisome proliferator-activated receptors (PPARs) are lipid-activated transcription factors of the nuclear receptor superfamily with three distinct subtypes namely PPAR alpha, PPAR delta (PPARd) and PPAR gamma. All these subtypes heterodimerizes with Retinoid X receptor (RXR) and have different physiological functions. […] To identify the compounds that activate PPAR-delta signaling, GeneBLAzer PPAR delta UAS-bla HEK293H cell line (Invitrogen, Carlsbad, CA, USA) containing a beta-lactamase reporter gene under the control of an Upstream Activator Sequence (UAS) was used to screen the Tox21 compound library. The cytotoxicity of the Tox21 compound library against the PPARd-bla cell line was tested in parallel by measuring the cell viability using CellTiter-Glo assay (Promega, Madison, WI) in the same wells.
Tox21 Assay Protocol Summary: PPARd-bla cells were dispensed at 3000 cells/6uL/well in 1536-well black wall/clear bottom plates using a Multidrop Combi (Thermo Fisher Scientific, Waltham, MA) dispenser. After the assay plates were incubated at 37 C and 5% CO2 for 5 h, 23 nL of compounds dissolved in DMSO, positive controls or DMSO only was transferred to the assay plate by a Pintool station (Kalypsys, San Diego, CA). The assay plates were incubated at 37C for 17 h. After 1 uL of LiveBLAzerTM B/G FRET substrate was added using a Bioraptr Flying Reagent Dispenser (FRD) workstation (Beckman Coulter, Indianapolis, IN, USA), the plates were incubated at room temperature for 2 h, and fluorescence intensity was measured by an Envision plate reader (PerkinElmer, Shelton, CT). For cell viability readout that measures cytotoxicity, 3 ul/well of CellTiter-Glo reagent was added into the assay plates using a Bioraptr FRD. After 30 min incubation at room temperature, the luminescence intensity in the plates was measured using a ViewLux plate reader (PerkinElmer).
On the % scale 0 is the no-effect control and ±100 the full control effect; potency means the concentration at half of the fitted maximal effect.

Question: Which “activity change, negative = cytotoxicity” value does the source give for `CC1(C)[C@H](/C=C2\CCSC2=O)[C@@H]1C(=O)OCc1coc(Cc2ccccc2)c1` here?
Answer: -15%

Question: Which “activity change, negative = cytotoxicity” value does the source give for `CC(C)=CC1C(C(=O)OC(C#N)c2cccc(Oc3ccccc3)c2)C1(C)C` (stereo not given) here?
Answer: 4.25%

Question: For `CCCN`, which “activity change, negative = cytotoxicity” value is on record?
Answer: -0.393% [at 81.1 µM]

Question: Which “activity change, negative = cytotoxicity” value does the source give for `CN` here?
Answer: 7.61% [at 81.1 µM]

Question: Which “activity change, negative = cytotoxicity” value does the source give for `CCCCN(CCCC)C(=S)[S-].CCCCN(CCCC)C(=S)[S-].[Ni+2]` here?
Answer: 7.22%

Question: Which “activity change, negative = cytotoxicity” value does the source give for `CCCCON=O` here?
Answer: -17.3% [at 81.1 µM]

Question: For `Nc1ccccc1-c1ccccc1`, which “activity change, negative = cytotoxicity” value is on record?
Answer: 0.966%

Question: Which “activity change, negative = cytotoxicity” value does the source give for `CSC1=N[C@@](C)(c2ccccc2)C(=O)N1Nc1ccccc1` here?
Answer: -21.9%

Question: Which “activity change, negative = cytotoxicity” value does the source give for `ClC(Cl)C(Cl)(Cl)Cl` here?
Answer: 1.31%

Question: Which “activity change, negative = cytotoxicity” value does the source give for `CC(=O)O.CC(=O)O.CC(=O)O.CC(=O)O.CC(=O)O.CC(=O)O.CC(=O)O.O.O.[Cr].[Cr].[Cr]` here?
Answer: 6.24%

Question: For `[Cl-].[Cl-].[Sn+2]`, which “activity change, negative = cytotoxicity” value is on record?
Answer: 2.86%

Question: Which “activity change, negative = cytotoxicity” value does the source give for `CC(Cl)CCl` (stereo not given) here?
Answer: 0.964%

Question: For `CCN(CC)C(=S)S`, which Potency is on record?
Answer: 13.9 µM (active) and 3.87 µM (active) and 4.9 µM (active)

Question: Which “activity change, negative = cytotoxicity” value does the source give for `CCN(CC)CCN1C(=O)CN=C(c2ccccc2F)c2cc(Cl)ccc21` here?
Answer: 0.545%

Question: With `Oc1ccc(Cl)c(Cl)c1` as the molecule, how does the “activity change, negative = cytotoxicity” value read?
Answer: -8.33%

Question: For `CCN1CCC2(CC1)COc1cc3c(cc12)N(C(=O)c1ccc(-c2ccc(-c4nnc(C)o4)cc2C)cc1)CC3`, which Potency is on record?
Answer: 9.01 µM (active)

Question: Which “activity change, negative = cytotoxicity” value does the source give for `Cc1ccc(C)c2ccccc12` here?
Answer: -1.8%

Question: For `CO/N=C(\C(=O)OC)c1ccccc1CO/N=C(\C)c1cccc(C(F)(F)F)c1`, which Potency is on record?
Answer: 21.9 µM (active)

Question: For `CCOC(=O)CCN(SN(C)C(=O)Oc1cccc2c1OC(C)(C)C2)C(C)C`, which “activity change, negative = cytotoxicity” value is on record?
Answer: -1.9%

Question: Which Potency does the source give for `[F][Sn]([c]1ccccc1)([c]1ccccc1)[c]1ccccc1` here?
Answer: 0.871 µM (active)

Question: With `N#Cc1ccc(N(CC(N)=O)CC(F)(F)F)cc1C(F)(F)F` as the molecule, how does the “activity change, negative = cytotoxicity” value read?
Answer: -17.4%

Question: For `CCN(CC)C(=O)N[C@@H]1C=C2c3cccc4[nH]cc(c34)C[C@@H]2N(C)C1`, which “activity change, negative = cytotoxicity” value is on record?
Answer: 0.363%

Question: Which “activity change, negative = cytotoxicity” value does the source give for `O=C(O)CCCCCCNC1c2ccccc2CCc2ccccc21` here?
Answer: 0.145%

Question: With `CCn1cc[n+](C)c1` (tested in a mixture with another compound) as the molecule, how does the “activity change, negative = cytotoxicity” value read?
Answer: 0.156%

Question: With `Cc1cc2c3c(c1)C(c1ccccc1)=N[C@@H](NC(=O)c1ccncc1)C(=O)N3CC2` as the molecule, how does the “activity change, negative = cytotoxicity” value read?
Answer: -0.0642%

Question: For `O=[N+]([O-])C(Br)Br`, which “activity change, negative = cytotoxicity” value is on record?
Answer: -10.8%

Question: With `COC(=O)c1ccccc1S(=O)(=O)NC(=O)Nc1nc(C)nc(OC)n1` as the molecule, how does the “activity change, negative = cytotoxicity” value read?
Answer: -0.909%

Question: Which “activity change, negative = cytotoxicity” value does the source give for `CC(Cc1ccc(OCC(=O)O)cc1)NCC(O)c1csc(C(F)(F)F)n1` (stereo not given) here?
Answer: 0.481%

Question: For `O=NN(CCO)CCO`, which “activity change, negative = cytotoxicity” value is on record?
Answer: -1.23%

Question: For `CC(C)N(C(=O)SC/C(Cl)=C/Cl)C(C)C`, which “activity change, negative = cytotoxicity” value is on record?
Answer: -11.2% [at 81.1 µM]

Question: Which Potency does the source give for `C[C@]12C/C(=C/O)C(=O)C[C@@H]1CC[C@@H]1[C@@H]2CC[C@@]2(C)[C@H]1CC[C@]2(C)O` here?
Answer: 49.4 µM (active)

Question: With `BrCC(Br)(Br)Br` as the molecule, how does the “activity change, negative = cytotoxicity” value read?
Answer: -14.6% [at 81.1 µM]

Question: For `O=C(NC(=O)c1c(F)cccc1F)Nc1ccc(Oc2ccc(C(F)(F)F)cc2Cl)cc1F`, which “activity change, negative = cytotoxicity” value is on record?
Answer: -17.7%

Question: For `CCN(CC)Cc1nccn1-c1ccc([N+](=O)[O-])cc1C(=O)c1ccccc1Cl`, which “activity change, negative = cytotoxicity” value is on record?
Answer: -12.7%

Question: With `CC(C)=CCN1CC[C@@]2(C)c3cc(O)ccc3C[C@@H]1[C@@H]2C` as the molecule, how does the “activity change, negative = cytotoxicity” value read?
Answer: -5.95% [at 81.1 µM]

Question: With `CC(=O)C(Cl)C(=O)N(C)C` (stereo not given) as the molecule, how does the “activity change, negative = cytotoxicity” value read?
Answer: -0.434%

Question: With `CNC(=O)Oc1cc(C)cc(C(C)C)c1` as the molecule, how does the “activity change, negative = cytotoxicity” value read?
Answer: -23.7%

Question: Which “activity change, negative = cytotoxicity” value does the source give for `C[C@@H]1CC2=CC(=O)CC[C@@H]2[C@H]2CC[C@@]3(C)[C@@H](CC[C@]3(C)O)[C@@H]21` here?
Answer: 12.2%

Question: Which “activity change, negative = cytotoxicity” value does the source give for `O=C(Nc1ccc(F)cc1F)c1cccnc1Oc1cccc(C(F)(F)F)c1` here?
Answer: 0.0819% [at 81.1 µM]

Question: With `O=C(CCCCl)c1ccc(F)cc1` as the molecule, how does the “activity change, negative = cytotoxicity” value read?
Answer: 0%
